# From PubChem BioAssay
# Activity calls are given as the source filed them.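 Rule for the calls, unless noted: active = compounds whose cell count with miR-34 switched on is under 0.7 times the count with it off; inactive = the rest.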 Peptide text beside a SMILES is read from it. * marks the point of attachment. CH2Cl = ClC*
# Experiments:
# [1] = sensitizers of A549 cells to miR-34 induction, primary screen, imaging, A549 dox-inducible miR-34, nuclei and caspase counts (AID 1347080); conditions: A549 miR-34 inducible, Hoechst nuclei count, 48 h
# [2] = inhibitors of Cryptococcus chitosan production, flow cytometry, Cibacron Brilliant Red staining (AID 1347148; call rule not given here;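 note: compound exposure lasted three days at 37 degrees C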); conditions: Cryptococcus neoformans chitosan, stronger effect = lower value; at 10 µM unless noted
# [3] = measured here: relative caspase fold change +Dox/-Dox
# [4] = measured here: total cells with miR-34 induction, stronger effect = lower value
# [5] = measured here: total cells without miR-34 induction
# [6] = stronger effect = lower value, cell number ratio, induced over uninduced
Compound,fold change ([1]; stronger effect = lower value),"fold change [1, 3]","cell count [1, 4]","cell count [1, 5]","fold change [1, 6]",fold fluorescence [2]
C[N+]1(C)[C@@H]2CC(OC(=O)C(CO)c3ccccc3)C[C@H]1[C@@H]1O[C@@H]12 (some centres undefined),0.929 (inactive),1.43,8500,9160,–,–
CCCCCCC(=O)O[C@H]1CC[C@H]2[C@@H]3CC(=O)C4=CC(=O)CC[C@]4(C)[C@H]3CC[C@]12C,0.899 (inactive),0.574,5250,5830,–,–
CCCCC/C=C\C/C=C\C/C=C\C/C=C\CCCC(=O)NCCCl,–,1.15,6340,6270,1.01 (inactive),–
CC1OC(O[C@H]2C[C@@H](O)[C@]3(CO)[C@H]4[C@H](O)C[C@]5(C)[C@@H](C6=CC(=O)OC6)CC[C@]5(O)[C@@H]4CC[C@]3(O)C2)C(O)C(O)C1O (some centres undefined),0.802 (inactive),1.17,286,356,–,–
CCCCCCC(C)(C)c1cc(OC)c2c(c1)OC(C)(C)[C@@H]1CC=C(C)C[C@@H]21,1.09 (inactive),0.441,6970,6400,–,–
C[C@]12CCC3c4ccc(OC(=O)N(CCCl)CCCl)cc4CCC3C1CC[C@@H]2O (some centres undefined),1.19 (inactive),0.867,2030,1700,–,–
CCCCC/C=C\C/C=C\C/C=C\C/C=C\CCCC(=O)NC[C@@H](C)O,–,0.786,5790,6030,0.961 (inactive),–
CN=C(NS(=O)(=O)c1ccc(Cl)cc1)N1C[C@@H](c2ccccc2)C(c2ccc(Cl)cc2)=N1,–,0.468,3940,5940,0.663 (active),–
CCCCCC(/C=C/C=O)OO (centres undefined),–,1.26,5780,5860,0.987 (inactive),–
O=NN(O)N1CCC[C@H]1C(=O)O,–,1.07,5740,6080,0.944 (inactive),–
CCCC[C@@H](C)C(OC(=O)C[C@@H](CC(=O)O)C(=O)O)C(C[C@@H](C)C[C@H](O)CCCC[C@@H](O)C[C@H](O)[C@H](C)N)OC(=O)C[C@@H](CC(=O)O)C(=O)O (some centres undefined),–,0.809,5390,5780,0.933 (inactive),–
CN=C(NS(=O)(=O)c1ccc(Cl)cc1)N1CC(c2ccccc2)C(c2ccc(Cl)cc2)=N1 (centres undefined),–,0.564,4700,6340,0.741 (inactive),–
CCCCCCCCCCCCCCCC(=O)OC[C@H](COP(=O)([O-])OCC[N+](C)(C)C)OC(=O)CCCC=O,–,2.44,5310,5690,0.934 (inactive),–
C=C(C)[C@@H]1CCC(C)=C[C@H]1c1c(O)cc(O)cc1CCCCC,–,1.35,5030,5500,0.914 (inactive),–
CCCCC/C=C\C/C=C\C/C=C\C/C=C\CCCC(=O)Nc1ccc(O)cc1C,–,0.979,6030,5870,1.03 (inactive),–
CCCCC/C=C\C/C=C\C/C=C\C/C=C\CCCC(=O)N(C)C,–,1.14,5340,5780,0.925 (inactive),–
CCCCC/C=C\C/C=C\C/C=C\C/C=C\CCCC(=O)NCCc1c[nH]c2ccc(O)cc12,–,0.653,5660,5630,1 (inactive),–
COc1cc(/C=C\c2ccc(OC)c(O)c2)cc(OC)c1,–,0.882,1120,1220,0.917 (inactive),–
CCCCC/C=C\C/C=C\C/C=C\C/C=C\CCCC(=O)N[C@H](C)COP(=O)(O)O,–,0.754,5610,5460,1.03 (inactive),–
c1cc2ccc(N3CCNCC3)cc2cn1,–,0.763,5520,5610,0.985 (inactive),–
C[C@@]1(CO)[C@H](O)CC[C@@]2(C)[C@H]1CC[C@H]1C[C@@H]3C[C@@]12CC[C@]3(O)CO,1.03 (inactive),0.966,2420,2350,–,–
CCCC[C@@H](C)[C@@H](OC(=O)C[C@@H](CC(=O)O)C(=O)O)[C@H](C[C@@H](C)C[C@H](O)CCCC[C@@H](O)C[C@H](O)[C@H](C)N)OC(=O)C[C@H](CC(=O)O)C(=O)O,0.911 (inactive),1.82,5520,6060,–,–
CN[C@@H]1CC2OC(C)([C@@H]1OC)n1c3ccccc3c3c4c(c5c6ccccc6n2c5c31)C(=O)NC4 (some centres undefined),0.831 (inactive),0.918,692,832,–,–
OOCCC/C=C/c1ccccc1,–,0.789,5730,5970,0.959 (inactive),–
CCN1C[C@@]2(COC)C3[C@@H](OC)[C@H]4[C@H]1C3([C@@H]1C[C@@]3(O)[C@H](OC(=O)c5ccccc5)[C@@H]1[C@]4(OC(C)=O)[C@@H](O)[C@@H]3OC)[C@H](OC)C[C@H]2O,–,1.45,5730,5800,0.989 (inactive),–

Compound,fold change ([1]; stronger effect = lower value),"fold change [1, 3]","cell count [1, 4]","cell count [1, 5]","fold change [1, 6]",fold fluorescence [2]
c1cc2ccsc2c(N2CCNCC2)n1,–,0.656,5170,5520,0.937 (inactive),–
CCCCC/C=C\C/C=C\C/C=C\C/C=C\CCCC(=O)Nc1cccc(O)c1,–,0.281,5390,5720,0.942 (inactive),–
CCCCC/C=C\C/C=C\C/C=C\C/C=C\CCCC(=O)NC[C@H](C)O,–,1.04,6010,6110,0.983 (inactive),–
CC1(O)C[C@@]23C[C@@H](O)[C@@]4(O)[C@@H](C[C@H](O)C4(C)C)[C@](C)(O)[C@@H]2CCC1[C@H]3O (some centres undefined),0.932 (inactive),1.15,6010,6440,–,–
CCCCC/C=C\C/C=C\C/C=C\C/C=C\CCCC(=O)NCc1ccoc1,–,1.68,5700,5790,0.985 (inactive),–
COc1ccc2cc(C(C#N)OC(=O)OCC3OC3c3ccccc3)ccc2c1 (centres undefined),–,0.565,5380,5890,0.914 (inactive),–
COc1cc(CNC(=O)CCCCCCC(C)C)c(I)cc1O,–,0.817,5730,5600,1.02 (inactive),–
CCCCC/C=C\C/C=C\C/C=C\C/C=C\CCCC(=O)Nc1cccc([N+](=O)[O-])c1,–,0.782,5310,5590,0.95 (inactive),–
C/C1=C/C(=O)O[C@@H]2C[C@@H](CC[C@H](C)/C=C\CC1)O[C@@](O)([C@@H]1CSC(=O)N1)C2,1.2 (inactive),0.63,1070,888,–,–
CCCCC/C=C\C/C=C\C/C=C\C/C=C\CCCC(=O)NCCOP(=O)(O)O,–,0.95,5850,5880,0.994 (inactive),–
CC(C)[C@]1(O)[C@@H](OC(=O)c2ccc[nH]2)[C@@]2(O)[C@@]3(C)C[C@]4(O)O[C@@]5([C@H](O)[C@@H](C)CC[C@]35O)[C@@]2(O)C41C,0.925 (inactive),1.12,5510,5960,–,–
CCCCC/C=C\C/C=C\C/C=C\C/C=C\CCCC(=O)NCCCC(=O)O,–,1.25,5500,5760,0.955 (inactive),–
O[C@H]1[C@H]2[C@H](O)CCCN2C[C@H]1O,0.852 (inactive),1.17,5340,6260,–,–
CCCCC/C=C\C/C=C\C/C=C\C/C=C\CCCC(=O)NC(CO)CO,–,0.877,5640,5870,0.961 (inactive),–
CO[C@@H]1C[C@@H](C[C@H]2CC[C@H](C)[C@H]([C@@H](C)C(=O)O)O2)O[C@]2(O[C@](C)([C@H]3CC[C@@](C)([C@@H]4O[C@@H]([C@H]5O[C@@](O)(CO)[C@H](C)C[C@@H]5C)C[C@@H]4C)O3)C[C@H]2C)[C@@H]1C,0.993 (inactive),1.75,1790,1800,–,5.68 [at 69 µM] (inactive)
CCCCC/C=C\C/C=C\C/C=C\C/C=C\CCCCOC(CO)CO,–,0.95,5720,5810,0.983 (inactive),–
CCCCCCC(=O)O[C@H]1CC[C@H]2[C@@H]3C=CC4=CC(=O)CC[C@]4(C)[C@H]3CC[C@]12C,0.948 (inactive),0.362,5660,5970,–,–
CC(C)(O)[C@H]1O[C@H]2CC[C@@]3(C)[C@@](O)(CC[C@H]4Cc5c([nH]c6ccccc56)[C@@]43C)C2=CC1=O,1.09 (inactive),1.67,3780,3460,–,8.47 [at 114.8 µM] (inactive)
C=C1[C@@H](O)[C@@H]2O[C@@]3(CCC2O[C@@H]1[C@@H](O)C[C@H](C)C1O[C@@]2(CCCCO2)CC[C@H]1C)CC[C@H](/C=C/[C@@H](C)[C@@H]1CC(C)=C[C@@]2(O[C@H](C[C@@](C)(O)C(=O)O)CC[C@H]2O)O1)O3 (some centres undefined),–,0.814,423,472,0.897 (inactive),–
CCCCCCCC/C=C\CCCCCCCC(=O)OC[C@@H](COP(O)(O)=S)OC,–,0.718,6260,5460,1.15 (inactive),–
C[C@H](N)C(=O)N[C@@H](C)C(=O)N[C@@H](Cc1ccccc1)C(=O)CCl (H-Ala-Ala-Phe-CH2Cl),0.806 (inactive),1.41,2970,3680,–,4.89 [at 147.1 µM] (inactive)
COc1ccc(S(=O)(=O)N(CCO)c2ccccc2CN(C)C/C=C/c2ccc(Cl)cc2)cc1,–,1.21,5240,5100,1.03 (inactive),–
COC(C/C=C/C=C/CC/C=C\CC(C)/C=C\C(=C/C(=O)O)CC(=O)O)/C(C)=C\C=C(/C)C(=O)O (centres undefined),–,1.25,5720,5870,0.975 (inactive),5.28 [at 10.3 µM] (inactive)
CCCCC/C=C\C/C=C\C/C=C\C/C=C\CCCC(=O)NCCF,–,1.18,5320,5320,1 (inactive),–
COc1ccc(/C=C/C(=O)CC(=O)/C=C/c2ccc(OC)c(OC)c2)cc1OC,–,0.752,5430,6280,0.864 (inactive),–
